Where a name gives a salt, the structure may show the parent alone. ± gives the standard deviation of the averaged measurements. Whole data set: some 1,900 compounds, median “normalised cell viability (NPI; 0 = phenylarsine oxide control, 1 = DMSO control)” near 1, cut for the lowest 2% near 0.039. The entries come from a sample that favours the lowest values as a whole.

This test deals with NCI-H1944. The test is described as follows: normalised cell viability (NPI; 0 = phenylarsine oxide control, 1 = DMSO control) (fraction of DMSO control); NCI-H1944 is a non-small cell lung cancer line; higher = more viable cells (less compound toxicity). The settings on record: 6 days.
[1] abbreviates: glucocorticoid arm: hydrocortisone 2.75 uM co-treatment, compound 1 µM.
Where [2] appears, read: glucocorticoid arm: hydrocortisone 2.75 uM co-treatment, compound 5 µM.
Setting [3] is: glucocorticoid arm: hydrocortisone 2.75 uM pre-treated 2 days and continued, compound 1 µM.
Where [4] appears, read: glucocorticoid arm: hydrocortisone 2.75 uM pre-treated 2 days and continued, compound 5 µM.
[5] abbreviates: glucocorticoid arm: vehicle, compound 1 µM.
[6] abbreviates: glucocorticoid arm: vehicle, compound 5 µM.
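Note: CTB read-out in 384-well plates, triplicate wells, NPI normalised per plate against 1 µM phenylarsine oxide (0) and 0.1% DMSO (1) controls.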

In the case of `O=[N+]([O-])c1ccc(-c2nc(-c3ccc(F)cc3)c(-c3ccncc3)[nH]2)cc1`, the normalised cell viability under setting [1] turned out to be 0.976 ± 0.019; the normalised cell viability under setting [2] is 0.903 ± 0.014; the normalised cell viability under setting [3] turned out to be 0.9707 ± 0.008; the normalised cell viability under setting [4] worked out at 0.865 ± 0.019; the normalised cell viability under setting [5] was found to be 0.996 ± 0.004; the normalised cell viability under setting [6] came out at 0.962 ± 0.051.
On to `N#C/C(=C/c1ccc(O)c(O)c1)C(=O)NCc1ccccc1` [Tyrphostin AG 490], for which the normalised cell viability under setting [1] is 1.01 ± 0.016; the normalised cell viability under setting [2] is 1.03 ± 0.015; the normalised cell viability under setting [3] stood at 0.999 ± 0.028; the normalised cell viability under setting [4] came to 1 ± 0.014; the normalised cell viability under setting [5] was determined as 1.02 ± 0.01; the normalised cell viability under setting [6] was 1.02 ± 0.01.
Take `C[C@H](Cc1ccc(O)c(O)c1)[C@@H](C)Cc1ccc(O)c(O)c1`: the normalised cell viability came out at 0.996 ± 0.013 under setting [1]; 1.02 ± 0.02 under setting [2]; 0.998 ± 0.013 under setting [3]; 1.04 ± 0.058 under setting [4]; 1.013 ± 0.0058 under setting [5]; 1.02 ± 0.011 under setting [6].
For `CO/N=C(\C(=O)N[C@@H]1C(=O)N2C(C(=O)O)=C(CSc3nc(=O)c(O)nn3C)CS[C@H]12)c1csc(N)n1` [Ceftriaxone sodium salt], the normalised cell viability reads like this: under setting [1], 0.985 ± 0.0052; under setting [2], 0.995 ± 0.025; under setting [3], 0.849 ± 0.22; under setting [4], 0.992 ± 0.0057; under setting [5], 0.964 ± 0.0069; under setting [6], 0.9743 ± 0.006.
As for `Oc1ccc2ccccc2c1SSc1c(O)ccc2ccccc12`, the normalised cell viability under setting [1] was found to be 1.03 ± 0.01; the normalised cell viability under setting [2] turned out to be 1.08 ± 0.021; the normalised cell viability under setting [3] came to 1.017 ± 0.0058; the normalised cell viability under setting [4] came out at 1.01 ± 0.028; the normalised cell viability under setting [5] worked out at 1.013 ± 0.0058; the normalised cell viability under setting [6] worked out at 1.04 ± 0.01.
On to `CNc1nc(Nc2cnn(C3CCN(C4COC4)CC3F)c2Cl)ncc1C(F)(F)F` (stereo not given), for which the normalised cell viability under setting [1] amounted to 1.02 ± 0.01; the normalised cell viability under setting [2] is 1.05 ± 0.023; the normalised cell viability under setting [3] is 1.04 ± 0.01; the normalised cell viability under setting [4] was determined as 1.05 ± 0.01; the normalised cell viability under setting [5] is 1.007 ± 0.0058; the normalised cell viability under setting [6] amounted to 1.007 ± 0.0058.
Regarding `Cc1[nH]nc2ccc(-c3cncc(OC[C@@H](N)Cc4ccccc4)c3)cc12`, the normalised cell viability was determined as 0.452 ± 0.007 under setting [1]; 0.0555 ± 0.0049 under setting [2]; 0.792 ± 0.022 under setting [3]; 0.129 ± 0.0089 under setting [4]; 0.1 ± 0.012 under setting [5]; 0.0136 ± 0.0021 under setting [6].
With `C#Cc1ccc2c(c1)C(=O)N(C)Cc1c(C(=O)OCCCOC(=O)c3ncn4c3CN(C)C(=O)c3cc(C#C)ccc3-4)ncn1-2` [Xli 093 hydrate], the normalised cell viability under setting [1] is 0.999 ± 0.011; the normalised cell viability under setting [2] amounted to 1.01 ± 0.015; the normalised cell viability under setting [3] is 1 ± 0.013; the normalised cell viability under setting [4] was found to be 1.01; the normalised cell viability under setting [5] turned out to be 0.99 ± 0.01; the normalised cell viability under setting [6] was found to be 0.9967 ± 0.0015.
For the compound `CCN1CCN(Cc2ccc(-c3cc4c(N[C@H](C)c5ccccc5)ncnc4[nH]3)cc2)CC1`, the normalised cell viability runs as follows: under setting [1], 0.812 ± 0.041; under setting [2], 0.693 ± 0.043; under setting [3], 0.885 ± 0.014; under setting [4], 0.752 ± 0.047; under setting [5], 0.8103 ± 0.0047; under setting [6], 0.6 ± 0.016.
For `COc1cc(CC(=O)O)ccc1O` [4-Hydroxy-3-methoxyphenylacetic acid], the normalised cell viability stood at 1.007 ± 0.0058 under setting [1]; 1.01 ± 0.014 under setting [2]; 1.01 ± 0.01 under setting [3]; 1.02 under setting [4]; 1.01 ± 0.01 under setting [5]; 1.01 under setting [6].
Regarding `COc1cc(OC)c(/C=C/S(=O)(=O)Cc2ccc(OC)c(NCC(=O)O)c2)c(OC)c1`, the normalised cell viability amounted to 0.307 ± 0.021 under setting [1]; 0.261 ± 0.026 under setting [2]; 0.572 ± 0.03 under setting [3]; 0.572 ± 0.051 under setting [4]; 0.0447 ± 0.0079 under setting [5]; 0.0341 ± 0.0062 under setting [6].
With `Cc1c(F)ccc(C(=O)Nc2cc([N+](=O)[O-])ccc2N2CCN(C)CC2)c1Cl`, the normalised cell viability reads like this: under setting [1], 1.03 ± 0.011; under setting [2], 0.987 ± 0.02; under setting [3], 1.027 ± 0.0058; under setting [4], 1 ± 0.013; under setting [5], 0.9957 ± 0.0075; under setting [6], 0.9963 ± 0.0047.
As for `O=C(O)[C@H]1NCCC[C@H]1C(=O)O` (relative stereo) [cis-Piperidine-2,3-dicarboxylic acid], the normalised cell viability under setting [1] amounted to 1 ± 0.016; the normalised cell viability under setting [2] was determined as 1 ± 0.022; the normalised cell viability under setting [3] turned out to be 1 ± 0.018; the normalised cell viability under setting [4] is 0.973 ± 0.0087; the normalised cell viability under setting [5] was 0.987 ± 0.0092; the normalised cell viability under setting [6] was found to be 0.9887 ± 0.005.
In the case of `CSC(=N)NCCC[C@H](N)C(=O)O` [S-Methyl-L-thiocitrulline acetate], the normalised cell viability under setting [1] came out at 1.003 ± 0.0058; the normalised cell viability under setting [2] amounted to 0.984 ± 0.028; the normalised cell viability under setting [3] stood at 1.01 ± 0.01; the normalised cell viability under setting [4] was found to be 0.989 ± 0.018; the normalised cell viability under setting [5] amounted to 0.9847 ± 0.0051; the normalised cell viability under setting [6] is 0.994 ± 0.014.
With `Nc1ncn([C@@H]2O[C@H](CO)[C@@H](O)[C@H]2O)c(=O)n1` [5-azacytidine], the normalised cell viability under setting [1] amounted to 1.006 ± 0.0063; the normalised cell viability under setting [2] stood at 1.03; the normalised cell viability under setting [3] was determined as 1.01 ± 0.018; the normalised cell viability under setting [4] stood at 1.08 ± 0.014; the normalised cell viability under setting [5] was found to be 0.972 ± 0.015; the normalised cell viability under setting [6] was found to be 0.8937 ± 0.006.
With `Nc1ncn([C@@H]2O[C@H](CO)[C@@H](O)[C@H]2O)c(=O)n1` [Azacitidine; 5-azacytidine], the normalised cell viability was 1.04 ± 0.026 under setting [1]; 1.11 ± 0.015 under setting [2]; 1.04 ± 0.01 under setting [3]; 1.1 ± 0.021 under setting [4]; 0.98 ± 0.017 under setting [5]; 0.766 ± 0.025 under setting [6].
In the case of `Nc1ncn([C@@H]2O[C@H](CO)[C@@H](O)[C@H]2O)c(=O)n1` [Azacitidine], the normalised cell viability worked out at 1.03 under setting [1]; 1.11 ± 0.025 under setting [2]; 1 ± 0.037 under setting [3]; 0.952 ± 0.24 under setting [4]; 0.976 ± 0.011 under setting [5]; 0.903 ± 0.017 under setting [6].
On to `Nc1ccn([C@@H]2O[C@H](CO)[C@@H](O)[C@@H]2O)c(=O)n1`, for which the normalised cell viability was 0.178 ± 0.001 under setting [1]; 0.115 ± 0.0035 under setting [2]; 0.91 ± 0.011 under setting [3]; 0.31 ± 0.04 under setting [4]; 0.0325 ± 0.0032 under setting [5]; 0.0276 ± 0.0059 under setting [6].
On to `Nc1ccn([C@@H]2O[C@H](CO)[C@@H](O)[C@@H]2O)c(=O)n1` [Cytosine-1-beta-D-arabinofuranoside hydrochloride], for which the normalised cell viability came out at 0.352 ± 0.026 under setting [1]; 0.163 ± 0.022 under setting [2]; 1.03 ± 0.017 under setting [3]; 0.802 ± 0.22 under setting [4]; 0.0913 ± 0.011 under setting [5]; 0.0638 ± 0.0066 under setting [6].
On to `Nc1ccn([C@@H]2O[C@H](CO)[C@@H](O)C2(F)F)c(=O)n1` [Gemcitabine hydrochloride; Gemcitabine HCl], for which the normalised cell viability under setting [1] came out at 0.202 ± 0.0062; the normalised cell viability under setting [2] is 1.04 ± 0.015; the normalised cell viability under setting [3] stood at 0.422 ± 0.044; the normalised cell viability under setting [4] was 1.03; the normalised cell viability under setting [5] amounted to 0.0536 ± 0.0027; the normalised cell viability under setting [6] turned out to be 1.013 ± 0.0058.
Take `CN1CCN(C2Cc3ccccc3Sc3ccc(Cl)cc32)CC1` (racemic) [(±)-Octoclothepin maleate]: the normalised cell viability was 1.01 ± 0.011 under setting [1]; 0.9477 ± 0.0045 under setting [2]; 1.01 ± 0.015 under setting [3]; 1.05 ± 0.087 under setting [4]; 1 ± 0.0095 under setting [5]; 1 ± 0.011 under setting [6].
Consider `[N-]=[N+]=Nc1ccc(C(=O)CSC[C@H](NC(=O)CC[C@H](N)C(=O)O)C(=O)NCC(=O)O)cc1` [S-(p-Azidophenacyl)glutathione], for which the normalised cell viability is, setting by setting: under setting [1], 1.017 ± 0.0058; under setting [2], 0.814 ± 0.0099; under setting [3], 0.9947 ± 0.0067; under setting [4], 1 ± 0.021; under setting [5], 0.988 ± 0.014; under setting [6], 0.517 ± 0.38.
Regarding `COCC[n+]1c2c(n(Cc3cnccn3)c1C)C(=O)c1ccccc1C2=O`, the normalised cell viability is, setting by setting: under setting [1], 0.00685 ± 0.0014; under setting [2], 0.00188 ± 0.0012; under setting [3], 0.00552 ± 0.0012; under setting [4], 0.0024 ± 0.00039; under setting [5], 0.00736 ± 0.00083; under setting [6], 0.00199 ± 0.00048.
Take `OC[C@H]1O[C@@H](n2cnc3c(Nc4ccccc4)ncnc32)[C@H](O)[C@@H]1O` [N6-Phenyladenosine]: the normalised cell viability came to 1 ± 0.014 under setting [1]; 1.01 ± 0.011 under setting [2]; 1.02 ± 0.022 under setting [3]; 1.013 ± 0.0058 under setting [4]; 1.01 ± 0.01 under setting [5]; 1.002 ± 0.0076 under setting [6].
`COc1[nH]c2ccc(F)cc2c1C(=O)OCC1CCN(CCNS(C)(=O)=O)CC1.NS(=O)(=O)O`: the normalised cell viability by setting is: under setting [1], 1.023 ± 0.0058; under setting [2], 0.955 ± 0.011; under setting [3], 1.017 ± 0.0058; under setting [4], 0.989 ± 0.021; under setting [5], 0.9993 ± 0.0011; under setting [6], 1.007 ± 0.0058.

For the origin of these results see the supplement of paper PMC8285479.
